# Source: publication PMC7862700, “An all-to-all approach to the identification of sequence-specific readers for epigenetic DNA modifications on cytosine”
# Key:
# Test in all cases: DAPPL (digital affinity profiling via proximity ligation, sequencing); 10 mM Tris-HCl pH 7.5, 50 mM NaCl, 1 mM DTT, 4% glycerol, room temperature, 30 min; GST-TFs on glutathione beads, 16-mer random dsDNA library, 0.1% formaldehyde crosslink after washing; high values mean tight binding
# Conditions in all cases: protein: recombinant; tags: N-terminal GST; dsDNA, one strand shown
# [1] = target: T1, ELK1 (Homo sapiens, UniProt P19419 1-428)
# T1 sequence: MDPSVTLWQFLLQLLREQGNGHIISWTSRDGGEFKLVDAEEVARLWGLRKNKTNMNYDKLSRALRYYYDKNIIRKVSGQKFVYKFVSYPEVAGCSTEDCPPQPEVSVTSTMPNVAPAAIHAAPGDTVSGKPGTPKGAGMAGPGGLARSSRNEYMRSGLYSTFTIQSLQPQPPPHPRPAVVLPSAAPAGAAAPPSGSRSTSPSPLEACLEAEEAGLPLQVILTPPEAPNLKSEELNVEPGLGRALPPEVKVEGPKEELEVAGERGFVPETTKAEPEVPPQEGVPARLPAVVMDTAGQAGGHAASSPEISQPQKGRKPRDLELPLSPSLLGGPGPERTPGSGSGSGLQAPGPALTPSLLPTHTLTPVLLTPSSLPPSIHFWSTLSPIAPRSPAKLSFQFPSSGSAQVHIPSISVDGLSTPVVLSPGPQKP
# Procedure, shortened: (§1)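 A tag-only sample was pooled with DNA-barcoded human transcription factors that had been expressed in yeast as GST fusions and captured on glutathione beads. The pools were incubated for 30 min at room temperature with 200 nmole of a random double-stranded 16-mer DNA library in Tris/NaCl/DTT/glycerol buffer, then washed, crosslinked with 0.1% formaldehyde, proximity-ligated (BsaI/T4 ligase, 1 h, 37 °C), PCR-amplified and sequenced on an Illumina NextSeq500. Binding signal is each hexamer's read frequency for a factor divided by its frequency for the tag-only sample.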
# [2] = target: T2, GABPA (Homo sapiens, UniProt Q06546 1-454)
# T2 sequence: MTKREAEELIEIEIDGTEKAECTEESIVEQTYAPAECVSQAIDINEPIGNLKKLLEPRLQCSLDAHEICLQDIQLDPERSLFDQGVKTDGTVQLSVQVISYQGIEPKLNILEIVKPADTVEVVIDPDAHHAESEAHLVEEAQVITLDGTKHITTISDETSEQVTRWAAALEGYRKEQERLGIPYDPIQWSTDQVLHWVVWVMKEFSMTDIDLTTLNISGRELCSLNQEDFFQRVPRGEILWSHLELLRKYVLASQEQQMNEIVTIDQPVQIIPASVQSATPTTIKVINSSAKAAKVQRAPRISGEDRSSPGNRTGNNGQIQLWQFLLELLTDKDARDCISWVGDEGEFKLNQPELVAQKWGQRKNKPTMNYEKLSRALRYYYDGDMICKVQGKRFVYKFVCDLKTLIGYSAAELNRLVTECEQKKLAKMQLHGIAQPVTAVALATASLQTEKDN
# Procedure, shortened: as §1
# [3] = target: T3, ERG (Homo sapiens, UniProt P11308 1-479)
# T3 sequence: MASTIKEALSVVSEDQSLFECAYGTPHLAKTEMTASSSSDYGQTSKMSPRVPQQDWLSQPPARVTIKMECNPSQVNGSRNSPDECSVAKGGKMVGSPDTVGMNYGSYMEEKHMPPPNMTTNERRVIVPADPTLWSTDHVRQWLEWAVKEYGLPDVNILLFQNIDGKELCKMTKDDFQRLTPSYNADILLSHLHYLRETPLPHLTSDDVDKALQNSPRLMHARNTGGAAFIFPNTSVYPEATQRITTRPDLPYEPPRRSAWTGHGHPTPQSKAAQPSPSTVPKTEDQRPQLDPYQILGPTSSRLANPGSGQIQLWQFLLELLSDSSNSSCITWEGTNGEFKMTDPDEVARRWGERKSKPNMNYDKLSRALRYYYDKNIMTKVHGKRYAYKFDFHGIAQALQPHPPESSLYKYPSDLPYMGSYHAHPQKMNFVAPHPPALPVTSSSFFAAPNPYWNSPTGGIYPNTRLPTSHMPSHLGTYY
# Procedure, shortened: as §1
# [4] = target: T4, EHF (Homo sapiens, UniProt Q9NZC4 1-300)
# T4 sequence: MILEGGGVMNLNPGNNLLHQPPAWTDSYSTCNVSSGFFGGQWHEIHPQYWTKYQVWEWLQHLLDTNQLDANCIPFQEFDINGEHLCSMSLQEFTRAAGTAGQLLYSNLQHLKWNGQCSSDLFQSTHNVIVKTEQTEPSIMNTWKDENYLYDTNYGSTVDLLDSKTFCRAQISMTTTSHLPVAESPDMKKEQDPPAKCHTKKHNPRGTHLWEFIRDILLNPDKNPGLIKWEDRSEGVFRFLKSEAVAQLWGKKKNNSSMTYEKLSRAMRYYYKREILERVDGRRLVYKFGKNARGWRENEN
# Procedure, shortened: as §1
# [5] = target: SPIB (Homo sapiens, UniProt Q01892 1-262)
# Procedure, shortened: as §1
# [6] = target: T5, FEV (Homo sapiens, UniProt Q99581 1-238)
# T5 sequence: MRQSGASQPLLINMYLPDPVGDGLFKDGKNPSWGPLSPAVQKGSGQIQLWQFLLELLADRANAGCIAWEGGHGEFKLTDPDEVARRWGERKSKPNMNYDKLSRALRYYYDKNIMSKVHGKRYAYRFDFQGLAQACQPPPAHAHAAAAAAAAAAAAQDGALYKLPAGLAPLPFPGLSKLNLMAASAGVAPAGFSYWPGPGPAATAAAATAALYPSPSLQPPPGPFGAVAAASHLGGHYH
# Procedure, shortened: as §1
# [7] = target: ETV5 (Homo sapiens, UniProt P41161 1-510)
# Procedure, shortened: as §1
# [8] = target: ELF4 (Homo sapiens, UniProt Q99607 1-663)
# Procedure, shortened: as §1
# [9] = target: T6, ETV2 (Homo sapiens, UniProt O00321 1-342)
# T6 sequence: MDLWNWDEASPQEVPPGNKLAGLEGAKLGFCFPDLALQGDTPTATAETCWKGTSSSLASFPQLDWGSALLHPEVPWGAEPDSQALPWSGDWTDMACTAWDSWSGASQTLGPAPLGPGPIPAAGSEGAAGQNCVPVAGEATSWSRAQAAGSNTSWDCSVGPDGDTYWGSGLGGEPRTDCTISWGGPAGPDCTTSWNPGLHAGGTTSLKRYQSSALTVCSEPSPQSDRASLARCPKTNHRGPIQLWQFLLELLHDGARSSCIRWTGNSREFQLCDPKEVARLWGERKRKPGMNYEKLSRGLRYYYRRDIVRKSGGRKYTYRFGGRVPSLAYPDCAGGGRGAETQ
# Procedure, shortened: as §1
# [10] = target: T7, ELF3 (Homo sapiens, UniProt P78545 1-371)
# T7 sequence: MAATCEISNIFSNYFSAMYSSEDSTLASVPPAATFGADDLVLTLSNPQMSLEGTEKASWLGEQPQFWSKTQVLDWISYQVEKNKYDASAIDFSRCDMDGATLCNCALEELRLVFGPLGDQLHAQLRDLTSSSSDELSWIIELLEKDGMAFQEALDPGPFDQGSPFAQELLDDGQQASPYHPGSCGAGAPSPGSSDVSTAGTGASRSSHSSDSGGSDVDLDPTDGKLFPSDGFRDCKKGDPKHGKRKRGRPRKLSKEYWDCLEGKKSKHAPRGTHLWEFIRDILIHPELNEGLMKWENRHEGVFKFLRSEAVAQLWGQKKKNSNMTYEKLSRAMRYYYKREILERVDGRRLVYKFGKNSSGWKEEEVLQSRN
# Procedure, shortened: as §1
# [11] = target: ETV1 (Homo sapiens, UniProt P50549 1-477)
# Procedure, shortened: as §1
# [12] = target: T8, SPDEF (Homo sapiens, UniProt O95238 1-335)
# T8 sequence: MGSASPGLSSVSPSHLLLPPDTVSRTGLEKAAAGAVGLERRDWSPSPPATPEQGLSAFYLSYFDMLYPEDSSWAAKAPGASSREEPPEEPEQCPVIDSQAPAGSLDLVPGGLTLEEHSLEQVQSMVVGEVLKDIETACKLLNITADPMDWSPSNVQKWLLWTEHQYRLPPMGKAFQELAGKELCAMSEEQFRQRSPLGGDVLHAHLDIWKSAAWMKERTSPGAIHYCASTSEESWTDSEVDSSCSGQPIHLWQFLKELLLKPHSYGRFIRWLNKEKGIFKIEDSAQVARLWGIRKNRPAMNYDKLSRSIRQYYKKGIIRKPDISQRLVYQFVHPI
# Procedure, shortened: as §1
# Chain of SPIB (Q01892 whole entry): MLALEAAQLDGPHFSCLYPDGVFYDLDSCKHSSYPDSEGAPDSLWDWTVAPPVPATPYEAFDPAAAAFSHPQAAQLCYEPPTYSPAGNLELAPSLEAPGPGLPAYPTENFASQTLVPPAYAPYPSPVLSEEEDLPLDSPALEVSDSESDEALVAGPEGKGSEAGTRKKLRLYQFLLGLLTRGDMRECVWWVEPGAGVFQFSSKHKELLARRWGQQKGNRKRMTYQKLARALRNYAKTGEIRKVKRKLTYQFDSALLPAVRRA
# Chain of ETV1 (P50549 whole entry): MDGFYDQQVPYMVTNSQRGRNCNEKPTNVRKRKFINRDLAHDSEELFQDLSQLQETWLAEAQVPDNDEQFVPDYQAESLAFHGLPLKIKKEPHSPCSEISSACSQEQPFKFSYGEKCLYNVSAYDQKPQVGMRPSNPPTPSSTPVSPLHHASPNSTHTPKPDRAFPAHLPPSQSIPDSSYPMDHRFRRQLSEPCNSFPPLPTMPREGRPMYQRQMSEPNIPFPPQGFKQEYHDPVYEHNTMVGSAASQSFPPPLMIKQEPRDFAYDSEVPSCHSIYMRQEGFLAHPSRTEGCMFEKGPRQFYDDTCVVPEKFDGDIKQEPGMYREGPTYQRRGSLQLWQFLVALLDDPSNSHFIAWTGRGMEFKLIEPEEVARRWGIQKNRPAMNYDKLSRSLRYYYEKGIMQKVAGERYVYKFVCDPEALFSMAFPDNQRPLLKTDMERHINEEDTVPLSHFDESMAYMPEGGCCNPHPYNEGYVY
# Chain of ELF4 (Q99607 whole entry): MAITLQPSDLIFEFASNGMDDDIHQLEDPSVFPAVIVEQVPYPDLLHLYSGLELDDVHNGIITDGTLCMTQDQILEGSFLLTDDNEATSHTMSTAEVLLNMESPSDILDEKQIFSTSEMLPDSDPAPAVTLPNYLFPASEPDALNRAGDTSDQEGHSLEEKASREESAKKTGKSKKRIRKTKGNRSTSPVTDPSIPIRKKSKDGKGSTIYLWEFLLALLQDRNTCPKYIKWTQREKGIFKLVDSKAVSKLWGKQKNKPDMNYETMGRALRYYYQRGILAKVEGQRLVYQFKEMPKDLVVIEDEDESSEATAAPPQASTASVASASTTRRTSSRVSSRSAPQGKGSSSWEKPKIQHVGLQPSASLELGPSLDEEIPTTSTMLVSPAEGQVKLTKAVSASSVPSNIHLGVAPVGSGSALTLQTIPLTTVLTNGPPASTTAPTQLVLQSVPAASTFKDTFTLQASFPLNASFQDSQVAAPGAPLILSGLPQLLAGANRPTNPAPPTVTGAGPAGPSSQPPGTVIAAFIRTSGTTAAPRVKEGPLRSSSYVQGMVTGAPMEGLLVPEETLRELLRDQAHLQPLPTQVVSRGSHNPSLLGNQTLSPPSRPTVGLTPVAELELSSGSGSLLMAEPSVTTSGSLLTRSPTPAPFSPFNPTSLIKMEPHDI
# Chain of ETV5 (P41161 whole entry): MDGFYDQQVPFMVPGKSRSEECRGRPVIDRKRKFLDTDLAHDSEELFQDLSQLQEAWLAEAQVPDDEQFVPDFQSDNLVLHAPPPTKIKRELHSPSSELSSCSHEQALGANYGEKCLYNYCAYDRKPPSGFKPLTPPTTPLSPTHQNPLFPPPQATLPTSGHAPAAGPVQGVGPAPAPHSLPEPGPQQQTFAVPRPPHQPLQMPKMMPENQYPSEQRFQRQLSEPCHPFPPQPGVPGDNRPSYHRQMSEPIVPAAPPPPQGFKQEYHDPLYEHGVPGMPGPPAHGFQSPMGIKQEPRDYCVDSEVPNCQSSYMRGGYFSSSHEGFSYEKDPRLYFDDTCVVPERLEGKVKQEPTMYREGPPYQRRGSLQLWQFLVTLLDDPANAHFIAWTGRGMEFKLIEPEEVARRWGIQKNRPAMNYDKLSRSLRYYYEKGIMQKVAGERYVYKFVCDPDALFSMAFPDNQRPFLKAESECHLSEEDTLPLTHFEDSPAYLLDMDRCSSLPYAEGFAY
sequence,measurement,setting,value
GGTCAC,binding signal,[1],"1.02 fold enrichment (6-mer frequency, TF over GST control)"
same,binding signal,[2],"1.06 fold enrichment (6-mer frequency, TF over GST control)"
same,binding signal,[3],"1.01 fold enrichment (6-mer frequency, TF over GST control)"
same,binding signal,[4],"1.04 fold enrichment (6-mer frequency, TF over GST control)"
same,binding signal,[5],"1.02 fold enrichment (6-mer frequency, TF over GST control)"
same,binding signal,[6],"1.04 fold enrichment (6-mer frequency, TF over GST control)"
same,binding signal,[7],"1 fold enrichment (6-mer frequency, TF over GST control)"
same,binding signal,[8],"1.03 fold enrichment (6-mer frequency, TF over GST control)"
same,binding signal,[9],"1.15 fold enrichment (6-mer frequency, TF over GST control)"
same,binding signal,[10],"1.05 fold enrichment (6-mer frequency, TF over GST control)"
same,binding signal,[11],"1.02 fold enrichment (6-mer frequency, TF over GST control)"
same,binding signal,[12],"1.05 fold enrichment (6-mer frequency, TF over GST control)"
